Source: PubChem (The Scripps Research Institute Molecular Screening Center)
Shown are actives, neighbours in structure and some others; about 2.8% of the full set was active somewhere.
proKLK7 act: proKLK7 (human) activation, primary screen. activation, % at 7 µM. P49862. purified proKLK7, EDANS-DABCYL substrate fluorescence; 100% is mature enzyme control, 0% vehicle. actives 0.9% (n = 370,000);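 active means activation above the mean of all tested compounds plus 3 SD, computed per campaign excluding outliers beyond control limits, cut at about 13% in these data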
Target sequence (P49862 whole entry, looked up): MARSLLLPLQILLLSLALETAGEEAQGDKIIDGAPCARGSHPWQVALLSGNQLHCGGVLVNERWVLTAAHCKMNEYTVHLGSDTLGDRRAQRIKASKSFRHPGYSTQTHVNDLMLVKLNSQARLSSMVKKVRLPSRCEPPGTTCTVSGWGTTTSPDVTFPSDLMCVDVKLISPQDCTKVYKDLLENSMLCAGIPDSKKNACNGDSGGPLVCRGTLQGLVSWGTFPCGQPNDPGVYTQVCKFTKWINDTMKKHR
MsrA act: activators of bovine methionine sulfoxide reductase A | AID 602163 | activation, % at 10.6 µM | purified bovine MsrA, absorbance read-out | actives 0.3% (n = 360,000); in the data active means activation above about 7.5%
SMARCA2 activ: SMARCA2 function activation, primary screen. MG213 cells, MMTV-luciferase reporter, dexamethasone, overnight. activation, % at 9.1 µM. actives 1% (n = 370,000). AID 652017; in the data active means activation above about 7.8%
MsrA inh: inhibits bovine methionine sulfoxide reductase A; purified bovine MsrA, absorbance read-out; inhibition, % at 15.5 µM; actives 0.75% (n = 360,000); in the data active means inhibition above about 4.5%
SMARCA2 act conf: confirmation of SMARCA2 (BRM) function activators. shares compounds with SMARCA2 activ. MG213 cells, MMTV-luciferase with dexamethasone, luminescence, overnight; MG213 cells expressing E1A, Rb sequestered; DMSO wells 0%, reference activator 100%. activation, % at 9.1 µM. actives 30% (n = 3,500);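 active means activation above its plate's cutoff, the mean activation of tested wells plus 3 SD, cut at about 7.9% in these data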
GAL4-VP16 Luc: activates GAL4-VP16 luciferase, flagging SMARCA2 activator hits; shares compounds with SMARCA2 activ; HEK293 GAL4-VP16 pG5luc reporter, luciferase luminescence; scaled: DMSO wells 0%, SAHA wells 100%; activation, % at 9.1 µM; actives 41% (n = 3,500); AID 686939;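 active means activation above the solvent-only control well mean plus 3 SD, averaged across control plates, cut at about 5.2% in these data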
A number is an active result; 0 = inactive; - = no result given.

SMILES	proKLK7 act	MsrA act	SMARCA2 activ	MsrA inh	SMARCA2 act conf	GAL4-VP16 Luc
Cc1occc1C(=O)NNC(=O)C1CC1	0	0	9.5	0	0	0
O=[N+]([O-])c1cccc(-c2ccc(C(=S)N3CCN(c4ccc(F)cc4)CC3)o2)c1	0	0	9.1	0	0	0
Cc1sc(NC(=O)c2ccccc2F)c(CN2CCCCC2C)c1C (configuration not stated)	0	0	9.5	0	8.6	11
CC(=C/c1ccccc1)/C=N/Nc1nc(N2CCOCC2)nc(N2CCOCC2)n1	0	0	0	0	-	-
Cc1cc(OCC(=O)N(C)C2CCCCC2)ccc1Cl	0	0	10	0	0	17
CN(C)c1ccc(NC(=O)Nc2ccc3c(c2)nnn3C)cc1	0	0	20	0	11	6.1
CCOC(=O)[C@@]12CCCC3=C1N(CCC3)C(=O)[C@H]2CC(=O)N1CCN(C(=O)c2ccco2)CC1	0	-	0	-	-	-
Cc1noc(C)c1NC(=O)N(C)C[C@H]1Oc2ccc(NC(=O)Cc3ccccc3)cc2C(=O)N([C@H](C)CO)C[C@@H]1C	0	0	0	0	-	-
COC(=O)[C@]12C[C@H](CC(=O)NCC34CC5CC(CC(C5)C3)C4)C(=O)N(CCC3=CCCCC3)C1=C[C@H](COCc1ccccc1)O[C@@H]2C	0	-	0	0	-	-
O=C1NC[C@H](CCCCN2C[C@H](Cc3ccccc3)N(Cc3ccccc3)C(=O)C2=O)N(CCC2CCCCC2)C1=O	0	0	0	0	-	-
Cc1csc(C(=O)NN)c1N(C)C	0	0	9.1	0	0	0
Cc1cccc(NC(=O)c2cc3c(=O)n4ccccc4nc3s2)c1	0	0	0	0	-	-
Cc1cc(NC(=O)CC2CCCC2)ccc1Br	0	0	11	0	0	8.6
C/C(=N\NC(=O)c1ccc(Cl)cc1)c1cccs1	0	0	8.4	0	20	14
COc1ccc(-c2nnn3c2Cn2c4ccccc4c(=O)n2[C@@H](C)C3)cc1	0	-	0	-	-	-
Cn1ccnc1SCC(=O)N1CCc2ccccc21	0	0	8.2	0	11	8.7
O=C(Nc1cccc2ncccc12)c1ccc([N+](=O)[O-])o1	0	0	15	0	8.4	0
O=C(Nc1cccc(F)c1)Nc1ccc2c(c1)CCC2	0	0	8.8	0	9.8	6.5
C[C@H]1COC(=O)[C@H](Cc2ccc(F)cc2)C/C=C\C[C@H](CC(=O)NCCO)C(=O)N1	0	0	0	0	-	-
COc1ccc2[nH]c(=O)c(COC(=O)c3cccs3)cc2c1	0	0	0	0	-	-
O=C(CSc1nnc(-c2ccccn2)n1-c1ccccc1)Nc1ccc(OCc2ccccc2)cc1	0	-	0	-	-	-
CCNc1c(NC(C)=O)c(=O)oc2ccccc12	0	0	0	0	-	-
Cc1cccc(NC(=O)CC2CCC2)c1	0	0	0	0	-	-
CCOC(=O)N1CCN(c2c(-c3ccccc3)c3cc(Cl)ccc3[nH]c2=O)CC1	0	0	0	0	-	-
COc1ccc(-c2cc(C(=O)NCCN3CCOCC3)c3ccccc3n2)cc1OC	0	0	0	0	-	-
SMILES	proKLK7 act	MsrA act	SMARCA2 activ	MsrA inh	SMARCA2 act conf	GAL4-VP16 Luc
O=C(O)c1ccccc1C(=O)NNc1cccc(Cl)n1	0	0	8.6	0	0	0
Cc1cc(N2CCNC[C@H]2C)ccc1N1CCS(=O)(=O)CC1	0	-	0	0	-	-
Cc1c(Cc2ccccc2)c(=O)oc2c(O)c(O)ccc12	0	0	0	0	-	-
CC1Cc2ccccc2N1C(=O)c1cnc2n(c1=O)CCS2 (configuration not stated)	0	0	0	0	-	-
CCOc1ccc(-c2cc(C(=O)N3CCC(C)CC3)c3ccccc3n2)cc1	0	0	0	0	-	-
O=C(c1ccco1)N(Cc1cccnc1)C(c1ccccc1)c1nc2ccccc2[nH]1 (configuration not stated)	0	0	8.6	0	11	6.1
CCC(=O)Nc1ccc(NC(=O)Cc2ccccc2)cn1	0	0	8.7	0	0	0
CC(C)N(Cc1cn(Cc2ccccc2)nn1)S(=O)(=O)c1ccc(F)cc1Br	0	-	8.7	-	0	0
CCOC(=O)c1cnn(-c2cccc(Cl)c2)c1N	0	0	9.4	0	0	0
Cc1ccc2[nH]c(=O)c(COC(=O)c3cccs3)cc2c1	0	0	8.6	0	0	0
COc1ccc(CCNC(=O)c2csc3c2CCCC3)cc1OC	0	0	0	0	-	-
O=C(CC1CCCC1)Nc1ccc2c(c1)CCC2	0	0	9.0	0	13	0
CCCCCn1c(=O)c(C(=O)c2ccccc2)nc2ccccc21	0	0	0	0	-	-
C=CCOc1ccc2oc(=O)cc(C)c2c1	0	0	10	0	0	0
CC(=O)NCCc1cc2ccc(C)c(C)c2[nH]c1=O	0	0	8.3	0	0	0
O=C(CSc1nnc(-c2ccccc2)n1-c1ccccc1)Nc1ccc(Oc2ccccc2)cc1	0	-	0	-	-	-
CN(C)C(CNC(=O)C1CCN(S(=O)(=O)c2cc(Cl)ccc2Cl)CC1)Cc1ccccc1 (configuration not stated)	0	0	0	0	-	-
COCCCN(C(=O)C1=COCCO1)c1c(N)n(Cc2ccccc2)c(=O)[nH]c1=O	0	0	0	0	-	-
COc1cccc(C(=O)/C=C/Nc2ccc(S(=O)(=O)Nc3onc(C)c3C)cc2)c1	0	0	12	0	0	0
Cc1noc(NS(=O)(=O)c2ccc(N/C=C\C(=O)c3ccc(Br)cc3)cc2)c1C	0	0	0	0	-	-
CCC(O)(CC)C(=O)NN(C(=O)CCl)c1ccccc1	0	0	8.7	0	0	0
O=C(Nc1ccccc1)Nc1nc2ncccn2c1-c1ccc(F)cc1	0	-	14	-	0	0
COc1ccc([C@H]2CC(=O)C[C@@H](CCn3cc(-c4ccc(F)cc4)nn3)O2)cc1	0	0	9.6	0	0	0
Cc1occc1C(=O)NNC(=S)Nc1ccccc1	0	0	9.3	0	0	6.8
O=c1[nH]c(CN2CCN(S(=O)(=O)c3ccccc3C(F)(F)F)CC2)nc2sc3c(c12)CCCC3	0	0	12	0	0	0
SMILES	proKLK7 act	MsrA act	SMARCA2 activ	MsrA inh	SMARCA2 act conf	GAL4-VP16 Luc
CCC1Cc2[nH][nH]c(=O)c2C(CC)O1 (configuration not stated)	0	0	0	0	-	-
COc1ccc(N2CCN(C(=O)c3cc(=O)c4ccc(C)cc4o3)CC2)cc1	0	0	12	0	0	0
Nc1nc(Cl)cc(Nc2ccccc2Cl)n1	0	0	9.5	0	0	0
N#Cc1cccc(NC(=O)OC2CC3CC2[C@H]2CCCCN2C3)c1 (some centres not stated)	0	-	0	-	-	-
CS(=O)(=O)c1ccc(C(=O)OCc2nnc(-c3ccccc3)o2)cc1[N+](=O)[O-]	0	0	12	0	0	9.0
N#Cc1cnc2sc3ccccc3n2c1=N	0	0	9.5	0	9.2	7.0
